This passage reports inhibition results from PubChem BioAssay.

Structures are written as SMILES. A number with no mark means an inactive call. The source made the active and inactive calls. Unless noted, no stated cut-off is given here; in the data, active means inhibition above about 36%; inactive means the rest.

Experiment [1] relates to transactivating tegument protein VP16 (Human herpesvirus 1). Kind of experiment: compounds suppressing VP16-driven luciferase signal – cell-based, luminescence, single concentration, counter-screen for SRC2 inhibitor project (AID 652007). As to conditions: cell-based VP16 transactivation luciferase reporter, at 8.9 µM, hits give high values. In general terms: A counterscreen serves to expose hits that act by an unwanted route or on another target.

In experiment [2] the target is Nuclear receptor coactivator 2 (Homo sapiens) (UniProt Q15596). Briefly: inhibition of GAL4-SRC2 driven luciferase expression – cell-based, luminescence, HEK293, triplicate, confirmation (AID 652008;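 active means mean inhibition above 46.5%, the solvent-only control mean plus 3 SD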;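 further: 0% = DMSO-treated cells and 100% = Gossypol at 36 µM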). As to conditions: HEK293 GAL4-SRC2 luciferase reporter, at 8.9 µM, hits give high values. In general terms: Reporter assays use an easily measured gene product as a stand-in for the process of interest.
Sequence of Nuclear receptor coactivator 2 (Homo sapiens) (Q15596 whole entry, looked up, the tested form may be a part): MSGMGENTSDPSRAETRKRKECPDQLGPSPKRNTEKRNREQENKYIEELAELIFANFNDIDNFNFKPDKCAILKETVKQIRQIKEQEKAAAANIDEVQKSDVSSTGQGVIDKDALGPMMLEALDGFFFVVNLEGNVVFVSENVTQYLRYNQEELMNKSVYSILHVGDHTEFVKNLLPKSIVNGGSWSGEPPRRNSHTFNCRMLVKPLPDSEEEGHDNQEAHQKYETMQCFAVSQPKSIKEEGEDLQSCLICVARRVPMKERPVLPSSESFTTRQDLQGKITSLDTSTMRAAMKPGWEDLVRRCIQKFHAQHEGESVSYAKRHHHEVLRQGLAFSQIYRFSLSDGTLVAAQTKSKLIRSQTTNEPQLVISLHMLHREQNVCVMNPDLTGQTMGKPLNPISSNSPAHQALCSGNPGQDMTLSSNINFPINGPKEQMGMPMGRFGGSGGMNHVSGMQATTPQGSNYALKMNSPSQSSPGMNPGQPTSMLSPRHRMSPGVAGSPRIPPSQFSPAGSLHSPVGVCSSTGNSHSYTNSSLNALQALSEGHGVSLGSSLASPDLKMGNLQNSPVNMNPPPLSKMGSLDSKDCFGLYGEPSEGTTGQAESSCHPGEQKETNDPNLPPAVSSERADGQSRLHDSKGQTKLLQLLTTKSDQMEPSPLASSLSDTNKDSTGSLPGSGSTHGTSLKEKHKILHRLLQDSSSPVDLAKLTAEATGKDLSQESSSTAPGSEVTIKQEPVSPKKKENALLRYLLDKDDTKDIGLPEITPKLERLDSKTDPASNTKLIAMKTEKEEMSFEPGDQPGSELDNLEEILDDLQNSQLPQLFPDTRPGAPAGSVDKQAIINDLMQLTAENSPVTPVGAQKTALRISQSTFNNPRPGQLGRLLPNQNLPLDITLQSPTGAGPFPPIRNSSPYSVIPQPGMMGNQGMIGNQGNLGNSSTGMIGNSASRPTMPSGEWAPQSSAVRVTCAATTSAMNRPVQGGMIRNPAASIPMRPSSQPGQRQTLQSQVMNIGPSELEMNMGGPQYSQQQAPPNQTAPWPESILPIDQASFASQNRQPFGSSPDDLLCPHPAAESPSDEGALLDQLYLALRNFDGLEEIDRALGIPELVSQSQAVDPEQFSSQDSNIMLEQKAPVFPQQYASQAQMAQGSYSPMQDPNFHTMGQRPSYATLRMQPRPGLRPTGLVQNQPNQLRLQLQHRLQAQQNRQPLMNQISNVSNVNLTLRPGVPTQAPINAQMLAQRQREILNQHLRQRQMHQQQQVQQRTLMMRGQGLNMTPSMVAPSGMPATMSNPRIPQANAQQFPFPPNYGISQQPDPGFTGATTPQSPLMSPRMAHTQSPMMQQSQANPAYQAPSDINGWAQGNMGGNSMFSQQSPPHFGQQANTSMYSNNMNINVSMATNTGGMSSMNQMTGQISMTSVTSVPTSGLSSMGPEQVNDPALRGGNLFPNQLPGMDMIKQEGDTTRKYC

For the compound `CCC(Cc1ccccc1)NC(=O)C1CCN(c2nn3c(=O)cc(C)nc3s2)CC1` (configuration not stated), the inhibition in experiment [1] was -17.6%; in experiment [2], -18.8%.

Consider `Cn1c(=O)c(=O)n(C)c2cc(S(=O)(=O)Nc3ccc4c(c3)OCCO4)ccc21`, for which the inhibition was -4.82% in experiment [1] and 47.5% (active) in experiment [2].

On to `O=C(CCCN1C(=O)/C(=C/c2ccccc2Cl)SC1=S)NCCCN1CCOCC1`, for which the inhibition in experiment [1] was 33.6%; in experiment [2], 45.9%.

With `COc1cccc(-c2ncn(CCc3ccccc3OC)c2CC(C)C)c1`, the inhibition in experiment [1] was -2.53%; in experiment [2] it was 18.6%.

As to `COc1ccc(O)c(/C=N/NC(=O)c2ccc(CSc3nc(C)cc(C)n3)cc2)c1`, the figures for the inhibition in experiment [1] and in experiment [2] were 0.19% and 26.4%, respectively.

In the case of `CCCCCCC(=O)N(O)C1CC(=O)N(c2ccc(C)cc2)C1=O` (configuration not stated), the inhibition in experiment [1] is 9.6%; in experiment [2], 39.9%.

Take `CC(=O)c1cccc(NC(=O)c2ccccc2N(C)S(=O)(=O)c2ccc(C)cc2)c1`: the inhibition in experiment [1] was -5.87%; in experiment [2] it was 0.15%.

On to `CCOC(=O)C1=C(COC(=O)CCOc2cc(C)ccc2C)NC(=O)NC1C` (configuration not stated), for which the figures for the inhibition in experiment [1] and in experiment [2] were -6.92% and -29.2%, respectively.

Take `O=C(Nc1ccc2c(c1)OCCO2)NC1(C(F)(F)F)Oc2ccccc2O1`: the inhibition in experiment [1] is -12.8%; in experiment [2], 43.7%.

`CCCCOc1ccc(C2(C)NC(=O)NC2=O)cc1` (configuration not stated): the inhibition in experiment [1] was -7.32%; in experiment [2], -2.28%.

Regarding `O=C(c1ccccc1F)N1CCN(S(=O)(=O)c2ccc3c(c2)OCCO3)CC1`, the inhibition in experiment [1] is 3.25%; in experiment [2] it was 22.9%.

As for `O=C(Nc1nc2ccccc2s1)c1ccc(N2CCCCC2)c([N+](=O)[O-])c1`, the inhibition in experiment [1] was -57.5%; in experiment [2] it was 10%.

For `O=C(Nc1ccccc1)C1=C(c2ccccc2)S(=O)(=O)CCS1(=O)=O`, the figures for the inhibition in experiment [1] and in experiment [2] were 84.9% (active) and 90.1% (active), respectively.

In the case of `O=C1/C(=C/c2ccncc2)CCC/C1=C\c1ccncc1`, the inhibition in experiment [1] was 89.1% (active); in experiment [2], 98.1% (active).

Consider `O=C(Nc1ncn[nH]1)c1ccc(Cl)c(S(=O)(=O)Nc2ccc(Cl)cc2)c1`, for which the results for the inhibition in experiment [1] and in experiment [2] were -5.84% and 5.69%, respectively.

With `C=C1CC2(OC1=O)c1ccccc1CCc1ccccc12`, the inhibition in experiment [1] is 49.2% (active); in experiment [2] it was 29.7%.

Regarding `Cc1ccc(S(=O)(=O)CC(=O)N(CCCN(C)C)c2nc3ccc(C)cc3s2)cc1`, the results for the inhibition in experiment [1] and in experiment [2] were -1.57% and 15.1%, respectively.

Regarding `O=C(Nc1ccc(NC(=O)c2ccco2)cc1)c1ccc2c(c1)OCCO2`, the values for the inhibition in experiment [1] and in experiment [2] were -30.2% and 12.1%, respectively.

As to `CC(=O)N(CCc1ccccc1)c1ccc2c(c1)C1CC2CCN1C(=O)OCc1ccccc1` (configuration not stated), the inhibition in experiment [1] is 17%; in experiment [2], 18.6%.

Consider `Cc1cc(C2=NNC(=NC3CC3)SC2)c(C)n1Cc1ccco1`, for which the inhibition in experiment [1] is 78.6% (active); in experiment [2], 93.6% (active).

Consider `COc1ccc(NC(=O)C2(C)Cc3c(-c4cccc(NC(C)=O)c4)ccnc3O2)cc1` (configuration not stated), for which the inhibition is -10.6% in experiment [1] and 1.6% in experiment [2].

`Cc1nn(Cc2ccc(C(=O)NC(C)(C)C)o2)c(C)c1Br`: the inhibition is 5.83% in experiment [1] and 17.8% in experiment [2].

As for `COc1ccc([N+](=O)[O-])c(S(=O)(=O)c2ccc(Cl)cc2)n1`, the results for the inhibition in experiment [1] and in experiment [2] were 8.89% and 52.3% (active), respectively.

Turning to `Cc1cc(Cl)n2c(nc3ccccc32)c1C#N`, the inhibition is 4.56% in experiment [1] and 28.4% in experiment [2].

`Cc1cccc(NS(=O)(=O)c2ccc(C)c(C(=O)NC3CCN(Cc4ccccc4)CC3)c2)c1`: the inhibition was 8.2% in experiment [1] and 6.89% in experiment [2].

In the case of `O=C(Nc1ncc([N+](=O)[O-])s1)c1ccc2c(c1)OCO2`, the inhibition in experiment [1] was -5.69%; in experiment [2] it was 37.6%.

With `Cc1ccc(O)c(/C=N/NC(=O)Cc2ccc(Cl)cc2)c1`, the inhibition in experiment [1] is -11.1%; in experiment [2], -13.9%.

In the case of `N#Cc1c(NC(=O)CSc2ncn[nH]2)sc2c1CCCC2`, the results for the inhibition in experiment [1] and in experiment [2] were 84% (active) and 88.2% (active), respectively.

On to `CCn1c(=O)c2c(cnn2C)c2ccccc21`, for which the inhibition in experiment [1] is 25.8%; in experiment [2] it was 50.6% (active).

For the compound `CCOc1ccccc1OCCCCOc1ccccc1F`, the inhibition is -9.29% in experiment [1] and -12.6% in experiment [2].

With `CN(Cc1ccc(OC(F)F)cc1)C(=O)c1ccc(S(=O)(=O)N(C)c2ccccc2)cc1`, the inhibition was -22.2% in experiment [1] and -12.8% in experiment [2].

As for `CC1=C(C(=O)N2CCOCC2)CC(CC(=O)NCCCCc2ccccc2)C(=O)N1Cc1ccc(C(C)(C)C)cc1` (configuration not stated), the inhibition in experiment [1] was 12.6%; in experiment [2] it was 2.06%.

With `CC(NC(=O)CCc1nnc(-c2ccc(-c3ccccc3)cc2)o1)c1nccs1` (configuration not stated), the inhibition in experiment [1] is 17%; in experiment [2] it was 58.5% (active).

`O=C(CCl)Nc1ccc(C(=O)NCC2COc3ccccc3O2)cc1` (configuration not stated): the inhibition in experiment [1] was 71.2% (active); in experiment [2], 39.9%.

As to `CC(=O)N1CCOc2ccc(S(=O)(=O)NCC3CCC(C(=O)Nc4ccc(C)cn4)CC3)cc21` (configuration not stated), the inhibition is 14.8% in experiment [1] and 15.4% in experiment [2].

Take `CN(Cc1ccc(Cl)s1)C(=O)CCl`: the values for the inhibition in experiment [1] and in experiment [2] were 14.2% and 22%, respectively.

`COc1cccc(N2CCN(C(=O)c3ccc(CS(=O)c4ccc(Cl)cc4)o3)CC2)c1` (configuration not stated): the inhibition in experiment [1] is 19.7%; in experiment [2], 14.5%.

Turning to `CC(=C\c1ccccc1)/C=C1/SC(=S)N(CCCC(=O)O)C1=O`, the inhibition is 78.9% (active) in experiment [1] and 79.2% (active) in experiment [2].

Consider `COc1ccc2nc(-c3ccc(N)cc3)[nH]c2c1`, for which the results for the inhibition in experiment [1] and in experiment [2] were -62.2% and 49.5% (active), respectively.

On to `Cc1ccc(S(=O)(=O)Nc2ccccc2C(=O)N2CCCC2)cc1`, for which the inhibition in experiment [1] was -24.9%; in experiment [2] it was 0.98%.

With `Cc1cc2nc(Sc3c([N+](=O)[O-])nc(C)n3Cc3ccccc3)[nH]c2cc1C`, the inhibition in experiment [1] is 5.05%; in experiment [2] it was 30.7%.

Turning to `O=c1ccn(Cc2ccc(F)cc2)c2ccnc(C(F)(F)F)c12`, the inhibition was 14.8% in experiment [1] and 16.6% in experiment [2].

With `COn1c2c(c3c4nonc4ccc31)CCCC2`, the inhibition was 0.98% in experiment [1] and 18.7% in experiment [2].

Regarding `Cc1ccc([C@@H]2C[C@H]3[C@@H](CN2S(=O)(=O)c2ccc(C)cc2)C(=O)C[C@@H](c2ccccc2F)N3S(=O)(=O)c2ccc(C)cc2)cc1`, the figures for the inhibition in experiment [1] and in experiment [2] were -8.37% and -5.47%, respectively.

In the case of `Cc1cc(N/N=C/c2ccc(O)cc2)nc(NS(=O)(=O)c2ccccc2)n1`, the inhibition in experiment [1] is -14.1%; in experiment [2], 16.5%.

With `COc1ccc(CNn2c(-c3cccs3)nc3ccccc3c2=O)cc1OC`, the inhibition in experiment [1] is -9.43%; in experiment [2], 33.2%.

As for `CCCCCc1ccc(-c2ccc(/C=C/C(=O)O)cc2)nc1`, the inhibition in experiment [1] was -23.1%; in experiment [2], 60.2% (active).

Take `CCOc1ccc(-c2c(C(=O)N/N=C/c3cccc(Br)c3)nnn2-c2nonc2N)cc1`: the inhibition in experiment [1] is -5.94%; in experiment [2], -23.4%.

Consider `O=C(COc1ccc([N+](=O)[O-])cc1)Nc1ccc(C(=O)NCc2cccnc2)cc1`, for which the inhibition in experiment [1] is -13.3%; in experiment [2], 27.8%.

With `COc1ccc(S(=O)(=O)N2CCCC(C(=O)NCc3ccncc3)C2)cc1` (configuration not stated), the values for the inhibition in experiment [1] and in experiment [2] were -0.24% and 10.6%, respectively.

Take `O=C(CCc1nnc(C2CCCCC2)o1)N1CCC(Oc2cccnc2)CC1`: the results for the inhibition in experiment [1] and in experiment [2] were 1.02% and 4.42%, respectively.

In the case of `COc1cccc(/C=N/NC(=O)c2cc(-c3ccccn3)nc3ccccc23)c1O`, the inhibition in experiment [1] was 9.38%; in experiment [2] it was 19.8%.

As to `CC(=O)c1cccc(NC(=O)Nc2ccc(C(=O)N3CCOCC3)cc2)c1`, the inhibition was -8.69% in experiment [1] and 17.1% in experiment [2].

For the compound `Cc1ccc(C(=O)O/N=C(\N)c2ccccn2)cc1C`, the inhibition in experiment [1] is -29.9%; in experiment [2], -24.9%.

For `O=[N+]([O-])c1cccc2c(N3CCCC3)ccnc12`, the inhibition in experiment [1] is 11.7%; in experiment [2] it was -23.4%.

Turning to `CC(=O)Nc1cc(-c2ccc(C(=O)NC3CC3)cc2)cn2c(-c3cccc(C(F)(F)F)c3)cnc12`, the inhibition in experiment [1] was -9.85%; in experiment [2], -1.25%.

Turning to `O=C(c1cccc2c1-c1ccccc1/C2=N/O)N1CCCCC1`, the inhibition was 0.22% in experiment [1] and 30% in experiment [2].

Consider `CC1CN(C(=O)CCC(=O)N2CCN(c3cccc(C(F)(F)F)c3)CC2)c2ccccc2O1` (configuration not stated), for which the values for the inhibition in experiment [1] and in experiment [2] were 15.6% and 23.5%, respectively.

Consider `Oc1ccc(N=Nc2ccc3c(c2)OCCO3)c(O)c1`, for which the inhibition in experiment [1] was -71.4%; in experiment [2], 35.1%.

In the case of `CCOC(=O)C1(Cc2ccc(Cl)cc2)CCN(C(C)Cc2ccc(O)c(OC)c2)CC1` (configuration not stated), the inhibition in experiment [1] was 15.9%; in experiment [2], 30.1%.

As for `Cc1ccc(S(=O)(=O)C(NC(=O)c2ccccc2)=C(Cl)Cl)cc1`, the inhibition in experiment [1] was 14.1%; in experiment [2], 16.8%.

In the case of `Cc1ccc(CC2C(=O)N(c3cc(C)ccc3C)C(=O)C2C)cc1` (configuration not stated), the inhibition in experiment [1] is 0.03%; in experiment [2] it was 9.44%.

Turning to `CN(c1ccccc1)S(=O)(=O)c1ccc(C(=O)NCc2ccccc2CN2CCCC2)cc1`, the inhibition in experiment [1] was -19.8%; in experiment [2] it was -25.8%.

For the compound `COCCn1c(-c2ccc(Br)cc2)csc1=Nc1cccnc1`, the inhibition was 10.4% in experiment [1] and 20.4% in experiment [2].

Consider `CNc1ccc(N=Nc2cccc3ncccc23)cc1`, for which the inhibition is -76% in experiment [1] and 14.4% in experiment [2].

`COc1ccc(CNCc2ccc(C(F)(F)F)cc2)cc1OC`: the inhibition in experiment [1] is 0.19%; in experiment [2] it was -3.81%.

As to `Cc1cc(Cl)c(S(=O)(=O)N2CCN(c3ccccn3)CC2)cc1OCC(=O)NC1CCCCC1`, the inhibition in experiment [1] is 10.5%; in experiment [2], 16.3%.

`CC(C)(CN1CCC(Cc2ccccc2)CC1)NS(=O)(=O)c1ccccc1`: the inhibition in experiment [1] is 13.9%; in experiment [2], 32.5%.

In the case of `CCOC(=O)N1C(=O)[C@@](c2ccc(Cl)cc2)(C(C)C)N1C(=O)OCC`, the inhibition in experiment [1] was -14%; in experiment [2] it was 16.6%.

As for `Cc1ccc(C2CC(c3cccs3)=NN2C(=O)CSC2=NCCS2)cc1` (configuration not stated), the inhibition was 17.9% in experiment [1] and 16.1% in experiment [2].

With `Cc1ccc(NC(=O)C2(C)CCN2C(=O)CC(c2ccccc2)c2ccccc2)cc1` (configuration not stated), the inhibition in experiment [1] was -6.43%; in experiment [2] it was -7.67%.

The inhibition is the change of the read-out against control, counted positive when it falls.
